# Screen size: about 190,000 compounds; about 2,000 (1.1%) were called active. This is one part of a sample in which actives are shown more often than they occur. A number with no mark means an inactive call.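 Rule for the calls: active = activation above a set limit, based on mean plus 3 SD of controls (cut at about 140% in these data); inconclusive = one replicate above the limit, the other below; inactive = the rest.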
# Assay: activators of APP 5'UTR luciferase reporter, primary screen, SH-SY5Y cells (AID 1276)
# Settings: SH-SY5Y APP 5'UTR luciferase reporter, luminescence; at 2 µM; hits give high values; zero percent = DMSO vehicle wells
row,Structure (SMILES),activation
1,Nc1nc(NCCCN2CCOCC2)nc(Nc2ccccc2)c1[N+](=O)[O-],-12.2%
2,O=C(Cc1ccc(-c2ccccc2)cc1)NC(c1ccccc1)c1ccccc1,12.7%
3,O=C(NCc1nnc(SCC(=O)N2CCC(Cc3ccccc3)CC2)o1)c1ccco1,-6.49%
4,O=C(NNC(=O)c1ccc(Cl)cc1Cl)c1cccs1,59.2%
5,COc1cc(SC)ccc1C(=O)NCCOc1ccccc1Cl,143% (active)
6,O=C(Nc1ccc2nc3n(c(=O)c2c1)CCCCC3)c1ccccc1Cl,22%
7,Cc1cc(Oc2ccc(Cl)cc2)nc(SCC(=O)c2ccccc2)n1,11.5%
8,COc1ccc(-c2cn3cccnc3n2)cc1,35.2%
9,CC(OC(=O)c1ccccc1OCc1ccc(Cl)cc1)C(N)=O (stereo unspecified),40.4%
10,O=C(Nc1cccc(Cl)c1)c1cc([N+](=O)[O-])ccc1N1CCN(CCO)CC1,-1.04%
11,CC1=CC=CC2=N/C(=N\S(=O)(=O)c3ccc(F)cc3F)c3ccccc3CN12,27%
12,CCCCCC(=O)Nc1ccc2oc(-c3ccncc3)nc2c1,7.49%
13,O=C(COC(=O)c1ccccc1F)Nc1cc(S(=O)(=O)N2CCOCC2)ccc1N1CCCC1,6.91%
14,Cc1nonc1NC(=O)CSc1nc2ccccc2cc1C#N,15.1%
15,COc1cc(Cl)c(C)cc1NC(=O)[C@@H]1CCCN1C(=O)c1cccs1,-25.6%
16,O=C(Nc1ccn(Cc2ccccc2)n1)c1cccc(F)c1,197% (active)
17,CC1CCCC(NC(=O)COC(=O)[C@@H]2CC(O)CN2S(=O)(=O)c2ccc3c(c2)OCCO3)C1C (stereo partly specified),11.6%
18,Cc1cccc(-n2c(=O)c3c(C)c(C)sc3n(CC(N)=O)c2=O)c1,-15.7%
19,O=C(Nc1nc2ccccc2s1)c1ccc2c(c1)OCO2,183% (active)
20,O=C(CCC1CCCN(C(=O)Cc2ccc(F)cc2)C1)N1CCN(c2ccccn2)CC1 (stereo unspecified),10.5%
21,C=CCNC(=S)N1CCN(CCN=Cc2c(C)[nH]n(-c3ccc([N+](=O)[O-])cc3)c2=O)CC1,1.34%
22,c1ccc2[nH]c(-c3nc4ccccc4[nH]3)nc2c1,181% (active)
23,O=C(O)CCS(=O)(=O)c1ccc(-c2ccccc2)cc1,-3.35%
24,CCOc1nc(-c2ccc(OC)cc2)ccc1-c1noc(-c2cc(OC)c(OC)c(OC)c2)n1,-12.3%
25,Cc1cccc(NC(=O)c2nnn(-c3cccc(C(F)(F)F)c3)c2N)c1,27.1%
26,O=C(NNC(=S)NCCCN1CCOCC1)c1ccncc1,1.62%

# Source: PubChem BioAssay AID1276 (Columbia University Molecular Screening Center, 2008)
